Bioassay records (PubChem BioAssay)
Hits are enriched below; roughly 28% of the tested compounds scored in any of these assays.
CYP2C9 act: CYP2C9 (human) activation | P11712 | recombinant CYP2C9, luciferin-H conversion, luminescence; active compounds read high; factor 1 = untreated enzyme, 0 = blocked | activation factor at 5 µM | 1.4% of 96,000 active | AID 1024;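 active = activation factor of 2 or more for CYP2C9 at a 5 µM dose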
CD11b adhes enh: CD11b/CD18-fibrinogen binding enhancement. P05107+P11215. K562 CD11b/CD18 adhesion to fibrinogen, ATPlite luminescence. activation, % at 10 µM. 0.07% of 93,000 active. AID 1499;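 active = 10 µM primary screen giving 50% or more activity, confirmed by 40% or more on retest at that dose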
CYP2C19 act: activators of human cytochrome P450 2C19 | recombinant CYP2C19, luciferin-H EGE luminescence; active compounds read high; 0 = fully inhibited enzyme, 1 = untreated enzyme | 96,000 tested, under 10 active | AID 1025 | P33261 | activation factor at 5 µM;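 active = activation factor of at least 2 at 5 µM in the primary screen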
Target sequence (P33261 whole entry, looked up): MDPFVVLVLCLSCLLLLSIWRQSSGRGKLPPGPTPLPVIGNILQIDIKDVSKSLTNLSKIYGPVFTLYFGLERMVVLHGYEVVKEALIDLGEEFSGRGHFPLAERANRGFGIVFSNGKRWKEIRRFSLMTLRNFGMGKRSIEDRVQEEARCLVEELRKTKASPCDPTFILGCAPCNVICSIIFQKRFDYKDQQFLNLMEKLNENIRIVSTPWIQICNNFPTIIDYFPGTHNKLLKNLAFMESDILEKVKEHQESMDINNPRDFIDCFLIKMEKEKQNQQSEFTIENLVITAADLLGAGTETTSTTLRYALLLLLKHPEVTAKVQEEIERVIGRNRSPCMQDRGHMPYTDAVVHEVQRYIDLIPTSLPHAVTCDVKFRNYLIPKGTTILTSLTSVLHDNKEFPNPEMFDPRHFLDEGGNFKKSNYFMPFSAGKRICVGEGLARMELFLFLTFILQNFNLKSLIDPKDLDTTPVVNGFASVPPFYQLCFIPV
CYP2C9 inhib: human CYP2C9 inhibition; P11712; CYP2C9 Supersomes, luciferin-H conversion, luminescence; inhibition, % at 5 µM; 20% of 96,000 active; AID 777;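 active = blocking of liver enzyme CYP2C9 beyond about 50% at 5 µM, limit read from the data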
CYP2C19 inh: blocks human cytochrome P450 2C19; 21% of 96,000 active; AID 778; inhibition, % at 5 µM; CYP2C19 Supersomes, luciferin-H EGE luminescence, 30 min; P33261;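 active = CYP2C19 inhibition above a set limit at 5 µM in the primary screen, cut at about 50% in these data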
Mac1 fbg inh: blocks human CD11b/CD18 adhesion to fibrinogen | P05107+P11215 | K562 CD11b/CD18 adhesion to fibrinogen, ATPlite luminescence; Mn2+ added to activate the integrin | inhibition, % at 10 µM | 0.54% of 93,000 active | AID 1497;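 active = primary inhibition of 50% or more at 10 µM, then 40% or more on retest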
Of the large screens only hits and unclear results are named; the others gave an inactive call.

N#CCCn1nc(-c2ccc([N+](=O)[O-])cc2)cc1Nc1ccccc1NC(=O)C(F)(F)F	none (no result: CYP2C9 act, CYP2C19 act, CYP2C9 inhib, CYP2C19 inh)
COc1ccccc1CNC(=O)c1cccs1	none
O=C(CSc1ncc(-c2ccc(F)cc2)n1Cc1ccco1)Nc1ccc2c(c1)OCO2	CYP2C9 inhib 72.6
COc1cc(Br)c(C(C)NC(=O)c2ccc(C)cc2)cc1OC (configuration not stated)	none
O=C(CCC(=O)NNC(=S)Nc1ccccc1)NCc1ccccc1	none
Cc1cc(C)n2ncc(C(=O)Nc3ccc4c(c3)OCO4)c2n1	CYP2C9 inhib 74.5
CC(C)(C)CC(=O)N1CCC(c2nc3c(nnn3Cc3c(F)cccc3Cl)c(=O)[nH]2)CC1	CYP2C9 inhib 82, CYP2C19 inh 52
CCCn1c(=O)c2ccccc2n2c(SCCOc3ccccc3F)nnc12	CYP2C19 inh 55.8
CC(C)C(c1nnnn1C1CCCC1)N1CCN(C(=O)c2ccco2)CC1 (configuration not stated)	CYP2C9 inhib 50
Cn1c(SCC(=O)Nc2ccc3nc(SCC(=O)N4CCCC4)sc3c2)nnc1-c1ccc(N)cc1	none
CCSc1nccc(-c2nn(-c3ccc(C)cc3)ccc2=O)n1	CYP2C9 inhib 63
COc1ccc(NC(=O)/C=C/C(=O)O)cc1Cl	none
Cc1ccc(NCc2ccccc2O)cc1	CYP2C19 inh 66
CC1=C(C(=O)N(C)CCC#N)C2(CCCCC2)OC1=O	none
C=CCNc1nc(N2CCCC2)nc2ccccc12	none
CCC(C(=O)N1CCc2cc(OC)c(OC)cc2C1)c1ccccc1 (configuration not stated)	CYP2C9 inhib 73, CYP2C19 inh 73 (no result: CD11b adhes enh, Mac1 fbg inh)
CCN(CCCNC(=O)c1c(C)cc(=O)oc1C)c1cccc(C)c1	CYP2C9 inhib 72, CYP2C19 inh 92
COc1ccc(NC(=O)Cn2nc(C(F)(F)F)c3c2CCCC3)c(OC)c1	CYP2C19 inh 74.6
CN(C)S(=O)(=O)c1cccc(-c2nn(-c3ccccc3)cc2/C=C(\C#N)c2nc3ccccc3[nH]2)c1	none (no result: CYP2C9 act, CYP2C19 act, CYP2C9 inhib, CYP2C19 inh)
O=C(NNC(=O)c1ccccc1-n1cccc1)c1ccc(Cl)cc1	none (no result: CD11b adhes enh, Mac1 fbg inh)
Cc1cc(NC(=O)c2cccs2)n(-c2ccccc2)n1	CYP2C19 inh 70
CCOCCCn1c(SCC(=O)NC(C)C)nc2ccccc2c1=O	none
CCOC(=O)C(NC(C)=O)(Nc1cccc(F)c1)C(F)(F)F (configuration not stated)	none
O=C(COC(=O)c1cccs1)NCc1ccc2c(c1)OCO2	CYP2C9 inhib 69.4, CYP2C19 inh 77.5
Cc1ccc(S(=O)(=O)N2CCN(C(=O)CN3CCN(C)CC3)C2)cc1	none
Cc1ccc(S(=O)(=O)c2nc(Nc3ccccc3N3CCOCC3)sc2Cl)cc1	none (no result: CD11b adhes enh, Mac1 fbg inh)
COc1ccc2nc(NC(=O)CCNS(=O)(=O)c3ccc4c(c3)oc(=O)n4C)sc2c1	none (no result: CD11b adhes enh, Mac1 fbg inh)
O=C(Nc1ccc(N2CCCCC2)c(Cl)c1)c1ccc(N2CCOCC2)c([N+](=O)[O-])c1	CYP2C19 inh 52 (no result: CD11b adhes enh, Mac1 fbg inh)
CCN1CCN(C(c2ccc(OC)cc2)C(O)C(=O)c2c[nH]c3ccccc23)CC1 (configuration not stated)	none
CC(=O)c1cnn(-c2cc(Oc3cccc(C)c3)ncn2)c1C	none
CCOc1ccccc1NC(=O)CSc1nnnn1-c1ccccc1	none
C=CCn1c(SCc2ccc([N+](=O)[O-])cc2)nnc1C(C)NC(=O)c1ccccc1 (configuration not stated)	none
COc1ccc(C(=O)CSc2nnc(-c3cc(C)cc(C)c3)o2)cc1	CYP2C19 inh 62
COC(=O)CSc1cc(C(=O)c2nccn2C)c2ccccc2n1	CYP2C9 inhib 52, CYP2C19 inh 82
COC(=O)c1ccc(-c2ccc(CNCC(O)c3ccccc3)o2)cc1 (configuration not stated)	CYP2C19 inh 60 (no result: CD11b adhes enh, Mac1 fbg inh)
O=C(Nc1ccc2c(c1)OCO2)c1cnn2cccnc12	none
COc1ccc(C2C(=O)N(C3CCCCC3)CC(=O)N2Cc2ccco2)cc1 (configuration not stated)	none
N#C/C(=C(/O)COC(=O)Cc1c[nH]c2ccccc12)c1nc2ccccc2[nH]1	CYP2C9 inhib 82.2
Clc1cccc(Nc2c3c(nc4ncnn24)CCC3)c1	CYP2C19 inh 60
CCSc1nc(C)c(C(C)=O)cc1C#N	none
O=C(NCC(c1cccnc1)N1CCN(c2ccc(F)cc2)CC1)c1ccccc1 (configuration not stated)	CYP2C19 inh 54 (no result: CD11b adhes enh, Mac1 fbg inh)
O=C(COc1ccccc1)Nc1cccc2nsnc12	CYP2C19 inh 53
CC(=O)Oc1ccc2ccccc2c1C(NC(=O)Cc1ccccc1)c1ccccc1 (configuration not stated)	CYP2C9 inhib 67.1, CYP2C19 inh 61.2
O=C(CN1C(=O)CCSc2ccccc21)Nc1ccccc1	CYP2C9 inhib 70.3, CYP2C19 inh 91.5
O=C(NC(=S)NCCc1ccccc1)c1ccccc1	none
CC(C)(C)c1csc(NC(=O)CSc2nc3ccccc3c(=O)[nH]2)n1	CYP2C9 inhib 94.2, CYP2C19 inh 67.2
Oc1ccccc1/C=N/n1cnnc1	none
Cc1nn(CC#N)c(=O)n1-c1ccccc1	none
COc1ccc(C2C(C(=O)N3CCN(c4ccccc4)CC3)c3ccccc3C(=O)N2C)cc1OC (configuration not stated)	CYP2C9 inhib 73
C=C(C)CSc1nnc2n(Cc3ccccc3)c(=O)c3c4c(sc3n12)CCC4	none
Cc1ccc(NC(=O)c2ccco2)cc1NC(=O)CSc1nnc(-c2cccs2)n1C	none
Cn1c(SCc2ccc(Br)cc2)nnc1-c1cccs1	CYP2C9 inhib 76.1, CYP2C19 inh 97.2
COc1cccc(C(=O)N(Cc2ccc(N(C)C)cc2)C2CCS(=O)(=O)C2)c1 (configuration not stated)	none
C(=N\n1cnnc1)/c1ccc(-c2ccccc2)cc1	CYP2C9 inhib 98.4, CYP2C19 inh 98.9
CCCN(N=Nc1cccc([N+](=O)[O-])c1)c1cccc([N+](=O)[O-])c1	CYP2C9 inhib 74
Cc1nn(C(=O)c2cccnc2)c(C)c1Sc1ccc(Br)cc1	CYP2C19 inh 69.8
CNC(=O)COc1ncnc2sccc12	none
COC(=O)CN(c1ccc2c(c1)OCCO2)S(=O)(=O)c1ccccc1	CYP2C9 inhib 64, CYP2C19 inh 84
CCn1c(-c2ccc(F)cc2)n[nH]c1=S	none
O=C(Oc1ccc(-c2cnc3ccccc3n2)cc1)c1ccc(Cl)c([N+](=O)[O-])c1	none
CCN(CC)c1ccc(-c2nc3cnccc3n2C)cc1	CYP2C9 inhib 92, CYP2C19 inh 90
O=C(Nc1cnc2ccccc2c1)c1ccncc1	CYP2C9 inhib 70, CYP2C19 inh 86
COc1ccc(-c2nc3ccccc3c(=O)n2CCOc2cccc(C)c2C)cc1	none (no result: CYP2C9 act, CYP2C19 act, CYP2C9 inhib, CYP2C19 inh)
CCOC(=O)c1c(C)c(C(=O)Nc2ccc3c(c2)OCO3)c(C)n1C	none (no result: CD11b adhes enh, Mac1 fbg inh)
Cc1ccc(N2CCN(C(=O)c3ccccc3)CC2)c(C)c1	CYP2C9 inhib 75.8, CYP2C19 inh 96.0
CCc1cccc2c(C#N)cn(CC(=O)NCc3ccco3)c12	CYP2C19 inh 51
COc1ccc(CNC(=O)COC(=O)CCC2CCCCC2)cc1	none (no result: CYP2C9 act, CYP2C19 act, CYP2C9 inhib, CYP2C19 inh)
COc1ccc(CN(Cc2ccccn2)S(=O)(=O)c2ccc(-n3cnnn3)c(OC)c2)cc1	CYP2C9 inhib 92, CYP2C19 inh 89
